Assay outcomes deposited in PubChem BioAssay by National Center for Advancing Translational Sciences (NCATS).
Rows were chosen to be rich in hits. Some 0.99% of all compounds tested hit in one or more screens of this group.
FEN1 inh-1 = human FEN1 inhibition. P39748. Recombinant FEN1 flap cleavage, fluorescence, 15 min. Potency, µM (doses to about 114 µM), usual class: inhibitors. 0.35% of 390,000 active. AID 588795; note: nearly all actives have a fitted effect of over 65% in size
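Reaction started by adding substrate (50 nM final) to 10 nM enzyme after 15 min room-temperature compound preincubation. Reads at 0 and 15 min, with data normalized and fitted to a four-parameter Hill equation.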
BLM helicase inh-1 = blocks DNA unwinding by human BLM helicase. P54132. recombinant BLM DNA unwinding, fluorescence dequenching. 0.2% of 350,000 active. Potency, µM (top dose mostly 56.1 µM), usual class: inhibitors; note: nearly all actives have a fitted effect of over 35% in size
WRN helicase inh-1 = inhibitors of human WRN helicase; WRN helicase unwinding, fluorescent forked duplex, kinetic; 0.46% of 360,000 active; AID 651768; Potency, µM (highest dose often 114 µM), hits mostly inhibitors; note: nearly all actives have a fitted effect of over 55% in size
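Kinetic fluorescence helicase assay: unwinding of a quenched forked DNA duplex (100 nM final) with 2 mM ATP final raises red fluorescence (525/598 nm). Compounds sat 15 min at room temperature with 20 nM WRN beforehand.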
L3MBTL1 block = inhibitors of human L3MBTL1 | Q9Y468 | AlphaScreen L3MBTL1–H3K9me1 peptide binding | Potency, µM (titrated, usually from 57.1 µM), hits mostly inhibitors | 0.66% of 230,000 active | AID 485360; note: nearly all actives have a fitted effect of over 60% in size
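Displacement of a biotinylated histone H3(1-15) peptide monomethylated at Lys9 (75 nM) from L3MBTL1 (50 nM) was measured by AlphaScreen after a 30 min room-temperature compound incubation; cefsulodin titration served as intraplate control.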
RECQ1 inh = inhibitors of human RECQ1 DNA helicase | RECQ1 DNA unwinding, red fluorescence kinetic read | P46063 | Potency, µM (series often up to 57.3 µM), actives largely listed as inhibitors | AID 2549 | 0.54% of 240,000 active; note: nearly all actives have a fitted effect of over 30% in size
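RECQ1T1 50 nM; forked duplex (20 bp + 30-nt ss tails) 200 nM, ATP 2 mM final; pH 8.0, 2 mM MgCl2, 2.5 ug/ml poly(dI-dC); 15 min compound preincubation; discontinuous kinetic read over 2 h at RT.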
FEN1 inh-2 = FEN1 inhibition, cherry-pick retest. AID 720498. FEN1 flap cleavage, TAMRA/BHQ2 fluorogenic DNA substrate. shares compounds with FEN1 inh-1. Potency, µM, most hits filed as inhibitors. 79% of 880 active; note: nearly all actives have a fitted effect of over 60% in size
WRN helicase inh-2 = confirmation of human WRN helicase inhibitors. Potency, µM (titrated, usually from 57.1 µM), usual class: inhibitors. WRN helicase DNA unwinding, fluorescence kinetic. shares compounds with WRN helicase inh-1. 63% of 610 active; note: nearly all actives have a fitted effect of over 65% in size
TO displacement = DNA binding via thiazole orange displacement. shares compounds with WRN helicase inh-1. thiazole orange DNA binding displacement, fluorescence. Potency, µM (highest dose often 57.1 µM), actives largely listed as inhibitors. 10% of 610 active. AID 720499;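 note: drop in dye fluorescence marks compound binding to DNA; nearly all actives have a fitted effect of over 60% in size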
BLM helicase inh-2 = BLM helicase inhibition, WRN selectivity check; shares compounds with WRN helicase inh-1; Recombinant BLM helicase DNA unwinding, red fluorescence; Potency, µM (doses to about 57.1 µM), actives largely listed as inhibitors; 60% of 610 active; note: nearly all actives have a fitted effect of over 60% in size
Hits are given with their value; . = inactive; ? = inconclusive; / = no result given; [ ] = dose if it differs, or a comment. Calls come from the whole dose curve; as a rule, active = well fitted curve in the direction sought with a large enough effect; inconclusive = small, poorly fitted or top-dose-only effect, or another doubt; inactive = no such curve, though single readings can be large; an effect the other way counts as inactive or inconclusive.

SMILES | FEN1 inh-1 | BLM helicase inh-1 | WRN helicase inh-1 | L3MBTL1 block | RECQ1 inh | FEN1 inh-2 | WRN helicase inh-2 | TO displacement | BLM helicase inh-2
O=C1c2cccc(NCCCNCCO)c2C(=O)c2cccc(NCCCNCCO)c21 | 3.5µM | / | 10µM | / | / | 4.3 | 1.1µM | 0.86µM | 1.7µM
O=c1cc2oc3cc(O)c(O)cc3c(-c3ccccc3[N+](=O)[O-])c-2cc1O | ? | 0.71µM | 0.75µM | / | / | ? | 0.38µM | ? | 0.22µM
N#CNC(=O)c1ccc(-n2cccc2/C=C2\NC(=O)N(CC(=O)Nc3cccc(F)c3)C2=O)cc1 | / | / | / | / | / | 34 | 11µM | 9.6µM | 4.8µM
C[n+]1ccc(/C=C/c2ccc(F)cc2)c2ccccc21 | . | / | / | / | / | / | / | / | /
C=CCSC1=NC(=O)/C(=C/c2cccs2)S1 | . | . | . | . | . | / | / | / | /
O=C(COC(=O)c1ccccc1)Nc1ncc([N+](=O)[O-])s1 | 45µM | / | 3µM | 3.5µM | / | 67 | 3.4µM | 24µM | 1.1µM
Nc1ccc2nc(-c3cccc(-c4nc5ccc(N)cc5[nH]4)n3)[nH]c2c1 | ? | 14µM | 20µM | / | / | 1.7 | 5.4µM | 17µM | 4.8µM
CN1C(=O)S/C(=C/c2cccn2-c2cccc(C(=O)O)c2)C1=O | . | . | .[11.6 µM] | ? | . | / | / | / | /
COc1ccc(NS(=O)(=O)c2ccc3c(c2)[C@H]2C=CC[C@H]2[C@@H](c2ccc(C(=O)O)cc2)N3)cc1 | 20µM | . | 40µM | / | / | 38 | 22µM | . | 27µM
CC(C)c1ccc(NC2CCCN(C(=O)c3cccc(N4CCNC4=O)c3)C2)cc1 (centres undefined) | . | . | . | / | / | / | / | / | /
O=C(COc1ccccc1Cl)c1ccc2c(c1)CCCC2 | . | . | . | . | . | / | / | / | /
CC(=O)Nc1ccc2nc3c(=O)[nH]c(=O)[nH]c3nc2c1 | 28µM | 11µM | / | / | / | 38 | 3.8µM | . | 1.4µM
O=C(Nc1scc(-c2ccc(F)cc2)c1C(=O)O)c1ccco1 | . | . | . | / | . | / | / | / | /
N#CNC(=O)c1ccc(-n2cccc2/C=C2\NC(=O)N(CC(=O)Nc3ccc(Cl)cc3)C2=O)cc1 | / | / | / | / | / | 24 | 4.3µM | ? | 0.96µM
O=C1/C(=C/C=C/c2ccco2)SC(=S)N1NS(=O)(=O)c1ccccc1 | 4µM | ? | 8.9µM | / | 3.5µM | 17 | 4.8µM | . | 7.6µM
O=C(CCN1C(=O)/C(=C/c2ccco2)SC1=S)Nc1ccc(C(=O)O)c(O)c1 | 35µM | . | 45µM | / | / | 85 | 17µM | . | 22µM
[C-]#[N+][C@H](O[C@@H]1O[C@H](CO)[C@@H](O)[C@H](O)[C@H]1O)c1ccccc1 | . | / | . | / | / | / | / | / | /
C/C(=N/NC(=O)c1cc2ccccc2cc1O)C1C(=O)c2ccccc2C1=O | 50µM | 28µM | 45µM | / | ? | 60 | 15µM | 3.4µM | 15µM
FC(F)Oc1ccc(N=C2SCC3CCCCN23)cc1 (centres undefined) | . | . | . | / | / | / | / | / | /
CSc1nc(NCc2ccco2)c2sc3nc(C(C)C)c4c(c3c2n1)CC(C)(C)OC4 | . | . | . | . | . | / | / | / | /
CC(C(=O)O)N1C(=O)/C(=C/C=C/c2ccco2)SC1=S (centres undefined) | 7.9µM | ? | 2.4µM | 1.1µM | 6.3µM | 15 | 0.54µM | . | 0.96µM
CCN(CC)CCCNc1nc2ccccc2c2[nH]c3ccc(OC)cc3c12 | 3.5µM | / | 25µM | / | / | 2.7 | 6.8µM | ? | ?
O=C1CCCC(O)=C1N=Nc1ccc(C(=O)O)cc1 | 45µM | . | 32µM | 3.2µM | ? | ? | 7.6µM | ? | 12µM
CCCn1c(N)c(N(CCOC)C(=O)c2cc(-c3ccco3)nc3ccccc23)c(=O)[nH]c1=O | . | . | . | / | / | / | / | / | /
CCn1c(SCc2nc3sc(C(=O)O)c(C)c3c(=O)[nH]2)nc2ccccc21 | 13µM | . | 20µM | / | ? | 21 | 6.8µM | 12µM | 19µM
O=C(O)CCCNc1cc(N2CCN(C3CCCCC3)CC2)c2noc3c2c1C(=O)c1ccccc1-3 | ? | . | / | / | / | ? | 6.8µM | . | 6.1µM
Oc1ccc(Br)cc1CNc1cccc2cccnc12 | ? | . | . | .[2.29 µM] | / | / | / | / | /
Cc1ccc(C)c(NS(=O)(=O)c2ccc3c(c2)NC(=O)CO3)c1 | . | . | . | / | / | / | / | / | /
